Gal4-VP16 FLuc: counter-screen for ROR gamma inhibitors: Gal4-VP16 reporter | Drosophila S2 Gal4-VP16 UAS-luciferase, luminescence, 20 h | Potency, µM (highest dose often 53.6 µM), inactives show at the highest dose activity, negative = inhibition, actives largely listed as inhibitors | 310,000 tested, 3.5% active | AID 2546;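 also: Gal4-VP16 expression switched on by copper sulfate through the metallothionein promoter; potency is read from the fitted curve at half-maximal effect; nearly all actives have a fitted effect of over 50% in size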
ELG1 repair inh: blocks ELG1-dependent DNA repair in HEK293T cells | HEK293T ELG1-luciferase reporter, luminescence, 16 h; DNA damage induced by 5-fluorouridine | Potency, µM (doses to about 46.1 µM), without a hit: at the highest dose activity change, negative = inhibition, usual class: inhibitors | 330,000 tested, 2.3% active; also: potency is read from the fitted curve at half-maximal effect; nearly all actives have a fitted effect of over 55% in size
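Cells (2,000 per well) received 5-fluorouridine plus test compound or DMSO and were incubated 16 hr at 37 °C, 5% CO2. Luciferase activity was read by luminescence 30 min after ONE-Glo addition; signal suppression marked inhibition of damage-induced ELG1 function.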
RORg inh: ROR gamma (mouse) transcription inhibition; Drosophila S2 Gal4-RORgamma UAS-luciferase reporter, 20 h; Potency, µM (titrated, usually from 53.6 µM), without a hit: at the highest dose activity change, negative = inhibition, most hits filed as inhibitors; 310,000 tested, 5.4% active; also: potency is read from the fitted curve at half-maximal effect; nearly all actives have a fitted effect of over 60% in size
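Stable Schneider cell line, Gal4 DNA-binding domain fused to ROR gamma, UAS-luciferase. Cmpd 1 hr RT → CuSO4 700 uM final → 20 hr RT → luciferase reagent 10 min → luminescence.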
TSHR antagonist: blocks TSH signaling through the human TSH receptor; 330,000 tested, 0.2% active; TSHR-expressing cells, TSH-stimulated cAMP HTRF, 2 h; active compounds read low; activity change, negative = inhibition, % at 11.5 µM; P16473; AID 504810;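 active = activity change below a set negative limit, meaning inhibition stronger than a set level, cut at about -70% in these data; inconclusive = activity change between two set negative limits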
Target sequence (P16473 whole entry, looked up): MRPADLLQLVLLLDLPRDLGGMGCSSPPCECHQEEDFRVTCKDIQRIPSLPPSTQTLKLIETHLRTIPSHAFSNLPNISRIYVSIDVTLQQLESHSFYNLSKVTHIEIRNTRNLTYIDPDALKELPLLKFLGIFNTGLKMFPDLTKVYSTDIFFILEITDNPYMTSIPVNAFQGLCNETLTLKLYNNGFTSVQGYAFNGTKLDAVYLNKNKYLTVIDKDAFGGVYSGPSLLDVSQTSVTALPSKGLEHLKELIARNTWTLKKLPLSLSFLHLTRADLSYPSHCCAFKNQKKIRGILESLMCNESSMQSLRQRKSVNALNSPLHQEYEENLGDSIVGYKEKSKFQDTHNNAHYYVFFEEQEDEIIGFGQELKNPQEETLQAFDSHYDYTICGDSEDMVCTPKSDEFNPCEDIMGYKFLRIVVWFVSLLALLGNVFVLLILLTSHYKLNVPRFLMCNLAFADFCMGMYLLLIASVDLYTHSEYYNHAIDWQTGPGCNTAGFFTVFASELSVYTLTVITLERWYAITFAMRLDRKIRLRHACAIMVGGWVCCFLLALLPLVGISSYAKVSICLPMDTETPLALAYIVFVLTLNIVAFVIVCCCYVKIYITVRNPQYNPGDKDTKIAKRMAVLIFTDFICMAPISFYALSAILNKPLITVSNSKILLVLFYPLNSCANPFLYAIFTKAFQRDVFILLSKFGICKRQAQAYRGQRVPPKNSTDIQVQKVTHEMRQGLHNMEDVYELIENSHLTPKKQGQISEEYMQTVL
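TSHR-expressing cells were treated with compounds, then stimulated with TSH at EC80 (4nM final) for 2 hours at 37 deg C. Cellular cAMP was measured by HTRF competition between lysate cAMP and cAMP-d2 for a cryptate-labelled anti-cAMP antibody.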
FBPA coupling cs: inhibits coupling enzyme system, counter-screen for aldolase hits. coupling enzyme system counterscreen, AmpLite Red fluorescence. activity change, negative = inhibition, % at 58.2 µM, hits read low. 290,000 tested, 0.67% active; in the data active = activity change below about -30%
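Final compound at 57.5 uM, incubated 10 min at RT with coupling enzyme reagent (glyceraldehyde-3-phosphate), then 20 min with substrate and AmpLite Red detection. Fluorescence read at 525/598 nm; tests interference with the coupling assay, not aldolase inhibition.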
An asterisk follows results filed as active; ? = inconclusive; . = not tested or not shown; [ ] = remark or other dose. The list is not random: actives were taken first. Their share in the collection is about 8%. Unless noted, calls follow the shape of the dose curve; as a rule, active = well fitted curve in the direction sought with a large enough effect; inconclusive = small, poorly fitted or top-dose-only effect, or another doubt; inactive = no such curve, though single readings can be large; an effect the other way counts as inactive or inconclusive. % is scaled to controls: 0 for no effect and ±100 for the full control effect.

SMILES	Gal4-VP16 FLuc	ELG1 repair inh	RORg inh	TSHR antagonist	FBPA coupling cs
C[C@@](N)(C(=O)O)c1cccc(CC(=O)O)c1	-4%	.	13%	.	0
CC(C)c1ccc(/C=N/NC(=O)CCNC(=O)c2ccccc2)cc1	?	?	37%	-2	-1
O=C(NC(=S)Nc1ccc(N2CCCC2)cc1)c1ccc(F)cc1	5.6µM*	-2%	2.5µM*	4	0
NC(=O)c1ccc([N+](=O)[O-])cc1	-16%	.	3%	.	.
COc1cc(OC)cc(C(=O)NCC2CCCN(Cc3ccc(SC)cc3)C2)c1 (stereo unspecified)	-1%	-11%	-2%	4	3
FC(F)(F)c1nnc(Nc2ccc(Cl)cc2)s1	-5%	10µM*	12%	-9	2
COc1ccc(S(=O)(=O)N2CCN(c3ccc4nnc(-c5ccc(F)cc5)n4n3)CC2)cc1	-15%	18µM*	1%	-29	0
CCN(CC)C(=O)CSc1nc(COc2ccccc2)nc2ccccc12	-7%	23µM*	8%	5	-1
C(=N\Nc1nncc2ccccc12)/c1ccccc1	-3%	?	-26%	-11	-1
COc1ccc(CN2CCN(C(=O)CC(C)C)CC2)c(OC)c1OC	3%	-13%	-1%	19	0
COc1ccc(C(=O)/C=C/C(=O)N(CC(=O)NC2CCCCC2)Cc2ccccc2OC)c(O)c1	?	?	?	-24	2
O=C(N/N=C/c1cccc2nccnc12)c1ccccc1O	3.2µM*	4%	2.5µM*	-6	-6
CC1=NNC(=O)/C1=C\c1cn(-c2ccccc2)nc1-c1ccc(F)cc1	5µM*	?	4.5µM*	-5	-6
N#C/C(=C\c1cccc([N+](=O)[O-])c1)C(=O)NCc1ccc(Cl)cc1	18µM*	?	?	-9	-2
CO[C@H]1COC(=O)C/C=C\[C@@H](C)[C@H](OC)COC(=O)[C@H]2CCCN2C(=O)C/C=C\[C@@H]1C	-4%[10 µM]	.	6%[10 µM]	.	0
O=C(CSc1nc2ccccc2c(=O)n1Cc1ccc(F)cc1)NCc1cccs1	5µM*	17%	2.8µM*	4	1
O=C(Nc1nc2ccccc2[nH]1)c1cc2ccccc2o1	7.9µM*	?	2.5µM*	-8	-4
O=C(Nc1nc(-c2ccccc2)cs1)C1CCCCN1S(=O)(=O)c1ccccc1 (stereo unspecified)	?	?	?	-25	-2
C/C(=N\NC(=O)Nc1ccccc1)c1ccc2ccccc2c1	?	12%	-12%	8	1
C(/CCc1ccccc1)=N\Nc1nc2ccccc2[nH]1	-26%	1%	11µM*	-1	-1
O=C(Nc1nc(-c2ccc(S(=O)(=O)N3CCCCCC3)cc2)cs1)c1cccs1	3%	13µM*	-10%	-29	-4
COc1ccc2[nH]c3c(C)c4ccncc4c(C)c3c2c1	4.5µM*	?	3.2µM*	-7	-10
CCn1cnc2c1c(=O)n(CC(=O)Nc1ccc(C(N)=O)cc1)c(=O)n2Cc1ccccc1	-1%	6.5µM*	-10%	18	1
Cc1cc(NC(=O)CN2C(=O)/C(=C/c3cccc(Br)c3)SC2=S)no1	3%	-4%	-38%	-14	-1
Cc1ccc(C(=O)N[C@H](C(=O)Nc2ccc(N3CCOCC3)cc2)C(C)C)cc1	.	7%	.	1	.
SMILES	Gal4-VP16 FLuc	ELG1 repair inh	RORg inh	TSHR antagonist	FBPA coupling cs
N#C/C(=C(/N)Sc1ccc(N)cc1)c1ccccc1C(F)(F)F	?	.	41%	.	2
COc1ccc(NS(=O)(=O)c2ccc(-n3cnnn3)cc2)cc1OC	10µM*	-18%	-5%	0	.
Cc1ccc(/C=C2\SC(=S)N(CCCC(=O)Nc3cccnc3)C2=O)cc1	2.2µM*	?	6.3µM*	7	.
CCC1=C2CC[C@H]3C(=O)N(CC(=O)OC)C(=O)[C@H]3[C@H]2[C@@]2(C)C(=O)N(CC3CC3)C(=O)N2C1=O	-17%	.	-22%	.	1
CCCc1cc(=O)oc2cc(OCc3ccc(C(=O)O)cc3)ccc12	-4%	?	2%	-2	18
Cc1n[nH]c(=O)c2c(NC(=O)CSc3nncn3C(C)C)oc(C)c12	.	1%	.	7	.
CCOCCCN(Cc1ccco1)C(=O)c1cc2c(=O)[nH]c3ccc(C)cc3c2s1	-1%	16µM*	23%	-8	4
CNC(=S)N/N=C/c1cn(Cc2c(F)cccc2Cl)c2ccccc12	5µM*	?	0.45µM*	4	3
O=C(Nc1ccccc1N1CCOCC1)c1ccccc1[N+](=O)[O-]	-16%	7%	21%	48	-7
O=C(Nc1nnc(C2CC2)s1)c1ccc(Cl)c(S(=O)(=O)N2CCc3ccccc3C2)c1	?	-22%	?	-90*	12
O=C(NC(=S)Nc1ccc(F)cc1)c1ccc2c(c1)OCCO2	?	?	7.1µM*	-30	-2
CCC1(c2ccc(OC)cc2)NC(=O)N(CC(=O)NC2CCCCC2C)C1=O (stereo unspecified)	.	-1%	.	15	.
COCCN(C(=S)Nc1ccc(C)c(C)c1)C(C)c1ccco1 (stereo unspecified)	?	?	4.5µM*	0	-1
Cc1noc(C)c1CSc1nc2sc(C)c(C)c2c(=O)n1-c1ccccc1	-2%	?	10%	-1	4
COc1ccc(/C=N\Nc2ccccn2)c(OC)c1	?	?	?	4	0
CCOC(=O)c1c(NC(=O)c2ccco2)sc2c1CCCC2	-4%	2%	0%	-4	2
OCCCNc1nc(-c2ccccc2)nc2c1oc1ccccc12	-5%	23µM*	13%	-6	0
Cc1cnc(C(=O)N2CCCC(N3CCN(c4cccc(C(F)(F)F)c4)CC3)C2)cn1 (stereo unspecified)	-2%	-8%	43%	-2	.
CC(C)N(C(=O)COC(=O)[C@@H]1CC(O)CN1S(=O)(=O)c1ccc(C(C)(C)C)cc1)C(C)C (stereo partly specified)	-25%	?	-2%	-4	3
Cc1c(Cc2ccccc2)c(=O)oc2cc(O)ccc12	-8%	-8%	-21%	-13	15
CC(=O)c1ccc(N(C)C)c2c(N(C)C)cccc12	6%	?	-19%	11	-55*
CCCc1cc(=O)n2[nH]cc(-c3ccc(Cl)cc3)c2n1	3.2µM*	?	4.5µM*	-18	1
N#Cc1ccc(NC(=S)Nc2ccccc2)cc1	-2%	0%	-17%	1	1
CN(C)S(=O)(=O)c1cc(C(=O)Nc2ccccc2C(=O)NC2CC2)ccc1Cl	.	?	.	48	.
